# FBW7 act: FBW7 E3 ligase activators, primary screen, biochemical, AlphaScreen, human | actives 0.13% (n = 650,000) | normalized activity (activation), % at 26.1 µM | F-box/WD repeat-containing protein 7 (Homo sapiens), Q969H0 | AID 1259310, 2017 | AlphaScreen FBW7–phospho-cyclin E peptide binding, activator screen; in the data active = normalized activity above about 1.9%;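 note: purified mutant Fbw7 with reduced substrate affinity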
# MITF inh: MITF inhibitors, primary screen, biochemical, AlphaScreen, human; Microphthalmia-associated transcription factor (Homo sapiens), O75030; AlphaScreen MITF homodimerization, bead proximity signal; inhibition, % at 2.6 µM; actives 0.91% (n = 650,000); in the data active = inhibition above about 50%;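 note: 0% = vehicle wells with protein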
# TEAD-YAP inh: TEAD-YAP interaction inhibition, primary screen, TEAD-YAP interaction inhibitor project, luminescence, HEK-TIYL cells. TEAD-Gal4/YAP UAS-luciferase luminescence. inhibition, % at 9.12 µM. actives 1.4% (n = 640,000). AID 1259422, 2018; in the data active = inhibition above about 32%;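 note: 0% = median of test compound wells and 100% = reference inhibitor wells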
# GPR151 ag: activators of human GPR151, primary screen, cell-based, PathHunter beta-arrestin, luminescence | G-protein coupled receptor 151 (Homo sapiens), Q8TDV0 | PathHunter beta-arrestin GPR151 cells | activation, % at 11.2 µM | actives 1% (n = 650,000) | AID 1508602, 2020; in the data active = activation above about 4.9%;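 note: 0% = median of compound wells and 100% = cells with positive control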
# Target sequence (Q8TDV0 whole entry, looked up): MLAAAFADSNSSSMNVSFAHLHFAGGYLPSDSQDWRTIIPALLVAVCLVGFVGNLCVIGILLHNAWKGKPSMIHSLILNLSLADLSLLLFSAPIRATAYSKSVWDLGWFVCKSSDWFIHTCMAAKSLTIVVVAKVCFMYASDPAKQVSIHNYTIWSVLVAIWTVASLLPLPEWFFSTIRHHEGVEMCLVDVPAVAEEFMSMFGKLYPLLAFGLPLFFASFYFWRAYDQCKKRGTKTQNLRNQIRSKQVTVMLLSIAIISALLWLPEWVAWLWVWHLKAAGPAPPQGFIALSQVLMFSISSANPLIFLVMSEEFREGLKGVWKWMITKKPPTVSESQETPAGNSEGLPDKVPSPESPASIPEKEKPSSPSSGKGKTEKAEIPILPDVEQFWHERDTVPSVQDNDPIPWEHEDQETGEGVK
# * = called active by the depositor. This is a sample that favours compounds with a hit; in the whole collection about 3.5% have one here.
SMILES,FBW7 act,MITF inh,TEAD-YAP inh,GPR151 ag
Cc1ccc(CCNC(=O)c2c(N)[nH]n3c(=O)c4ccccc4nc23)cc1,0,4,35*,-1
COc1ccc(NC(=O)Cc2c(SC)c3ccccc3n2C)cc1,0,8,1,-1
CCOC(=O)c1[nH]c(C)c(C(=O)Nc2cc(C)ccc2C)c1C,0,2,40*,0
Cc1nc2c(c(C)nn2C)c(C)c1CCC(=O)NC1CCCCC1,1,6,16,2
COc1ccc(-c2cn3cc(-c4cccc([N+](=O)[O-])c4)nc3n2C)cc1,0,2,98*,-7
N#Cc1c(NC(=O)c2cc([N+](=O)[O-])ccc2Cl)sc2c1CCCC2,0,9,49*,2
N#Cc1c(NC(=O)c2cccc3ccccc23)sc2c1CCC2,0,-11,58*,-1
O=C(NCc1ccco1)C1CC12CCN(Cc1nc(-c3ccccc3)cs1)CC2 (stereo not drawn),0,0,56*,-1
COc1cccc(C(=O)Nc2cc3c4c(c2)CCN4C(=O)CC3)c1,0,1,4,1
Cc1nc2ccccn2c1C(=O)NCc1ccccc1Oc1ccccc1,1.9*,21,3,-1
Cc1cccc(NC(c2cccnc2)c2ccc3ccc(C)nc3c2O)n1 (stereo not drawn),0,14,22,2
CC(C)CC(=O)Nc1ccc(-c2cn3ccccc3n2)cc1,0,7,41*,-3
CCOc1ccc(-n2c(=S)sc3c(=O)n(-c4ccccc4)c(SCc4ccccc4C)nc32)cc1,0,-1,4,0
Cc1ccc(C(=O)Cn2c(C(=O)OCCO)cc3ccccc32)cc1,0,13,34*,-1
Cc1ccc(-c2nnc(N3CCN(C(=O)c4ccco4)CC3)c3ccccc23)cc1,2.3*,-3,26,1
COc1ccc(CCNc2cc(N3CCCCC3)ccc2[N+](=O)[O-])cc1OC,0,8,39*,0
O=C(Cc1c[nH]c2ccccc12)Nc1nnc(C2CC2)s1,0,-1,34*,-1
Cc1ccccc1OCc1nc2ccc(-c3cn[nH]c3)cc2c(=O)[nH]1,0,-1,33*,2
CC(=O)Nc1cccc(NC(=S)Nc2ccc(S(N)(=O)=O)cc2)c1,0,-2,1,0
COc1cc(C(=O)N2CCN(Cc3cccc(Oc4ccccc4)c3)CC2)cc(OC)c1OC,0,29,6,0
O=C(CNC1CCCCCC1)Nc1ccccc1N1CCOCC1,0,27,4,1
FC(F)(F)c1ccccc1CN1CCN(Cc2ccc(Cl)cc2)CC1,0,41,-12,-1
Cc1cc2cc3c(cc2c(C)n1)c1ccccc1n3C,0,-8,63*,-1
O=C(O)CCC(=O)N1CCCN(Cc2ccccc2)CC1,1,9,1,0
Cc1ccc(C(=O)Nc2nc3ccccc3n2C)cc1,0,16,41*,-3
SMILES,FBW7 act,MITF inh,TEAD-YAP inh,GPR151 ag
Cc1nc(SC2CC(=O)N(c3ccccc3)C2=O)c(C#N)c(C)c1C (stereo not drawn),1,12,57*,1
CN1CC(=O)N2CCN(C(=O)c3cc(Cl)cc(Cl)c3)C[C@@H]2C1=O,0,30,13,1
O=C(OC1CCOC1=O)c1ccc(S(=O)(=O)N2CCCC2)cc1 (stereo not drawn),0,0,-9,-2
Nc1cccc(-c2nc(NCCO)c3ncn(-c4ccsc4)c3n2)c1,0,10,63*,-2
CN(C)c1ccc(/C=N/NC(=S)Nc2cccc(C(=O)O)c2)cc1,0,-7,64*,1
O=C(O)CCCCCN1C(=O)CSC1=S,0,-13,33*,-1
CC(=O)c1[nH]c(C)c(C(C)=O)c1C,0,-6,-6,-1
Cc1ccccc1NC(=O)CSc1ccccc1,0,14,4,0
O=C(Nc1ccc(Oc2ccccc2)cc1)c1ccc(F)c(S(=O)(=O)NC2CCCCCC2)c1,0,17,50*,0
O=C(Nc1ccc(-c2ccc([N+](=O)[O-])cc2)cc1)c1ccccc1O,0,-2,45*,-1
CCN1C(=O)S/C(=C/c2cc(C)n(-c3ccccn3)c2C)C1=O,0,10,69*,1
CN(C)c1ccc(C(=O)Nc2ccccc2C(N)=O)cc1,0,-18,52*,-5
O=C(c1ccccc1)N1CCN(c2nc(-c3ccccc3)c3cc(Cl)ccc3n2)CC1,1.9*,17,2,0
COc1ccc(CCNc2cc(N3CCN(S(=O)(=O)N(C)C)CC3)ccc2[N+](=O)[O-])cc1OC,0,5,39*,2
O=C(O)c1ccc2c(c1)[C@@H]1C=CC[C@@H]1[C@H](c1c(F)cccc1Cl)N2,0,9,40*,0
NC(C(=O)O)c1ccc(CCCC(=O)O)s1 (stereo not drawn),0,19,5,4
Cc1ccc(S(=O)(=O)NCc2ccncc2)cc1,0,1,41*,0
O=C(NCc1ccccc1)c1ccc(CS(=O)c2ccc(Br)cc2)o1 (stereo not drawn),0,5,7,0
CCn1cc(C(=O)N2CCc3c(nc(N4CCCC4)[nH]c3=O)C2)cn1,0,2,2,1
O=C(CN1C(=O)C2C3C=CC(C3)C2C1=O)NCc1ccccc1 (stereo not drawn),0,9,2,-1
Cc1ccc(NC(=O)Cn2c(=O)n(Cc3ccc(F)cc3)c(=O)c3cccnc32)cc1,0,5,9,-1
Nc1ccc2nc(-c3ccccn3)[nH]c2c1,-2,34,-22,-7
CN1CCN(Cc2c(O)ccc3c(=O)c(Oc4ccc(-c5ccccc5)cc4)c(C(F)(F)F)oc23)CC1,0,13,-3,-1
Oc1ccc(/C=N/Nc2nc3ccccc3[nH]2)c(O)c1,-1,65*,16,-1
Cc1cc(C(=O)COC(=O)c2cccc(NS(C)(=O)=O)c2)c(C)n1CC1CCCO1 (stereo not drawn),0,4,58*,2
SMILES,FBW7 act,MITF inh,TEAD-YAP inh,GPR151 ag
O=C(CC1C(=O)NCCN1C1CCCC1)NCC1CCN(Cc2ccccc2)CC1 (stereo not drawn),0,-124,6,2
CC(=O)Nc1cccc(NC(=O)CCCOc2ccccc2)c1,0,3,8,0
COc1ccc2sc3ccccc3c(=O)c2c1,1,-16,-40,-5
COc1cccc(OCc2nc3ccc(-c4ccnc(N)n4)cc3[nH]2)c1,0,4,50*,0
COc1ccc2c(c1)OC/C(=C\c1ccc(OC)c(O)c1)C2=O,1,1,42*,0
CN(C)C(=O)C(=O)c1c[nH]c2ccc(Nc3cc(Nc4ccccn4)c(C(F)(F)F)cn3)cc12,0,12,-5,2
CC1(C)OC(=O)C(=C/C=C/c2ccco2)C(=O)O1,0,71*,9,0
Nc1nc(SCC(=O)Nc2ccc(F)cc2)n[nH]1,0,-1,12,1
COc1cc(C(=O)/C=C/Nc2cccc(O)c2)cc(OC)c1OC,0,13,38*,0

# Compound activity: PubChem BioAssay, The Scripps Research Institute Molecular Screening Center
